# Data taken from article PMC5540273 (PLoS ONE, 2017).
# Tests used:
# Conditions in all cases: concentration: 1 μM, replicates: in singlicate; n = 1
# EPHB4 = system: EPHB4
# EPHB6 = system: EPHB6
# ERBB2 = system: ERBB2
# ERBB3 = system: ERBB3
# ERBB4 = system: ERBB4
# ERK1 = system: T1, ERK1
# T1 construct: gene MAPK3
# ERK2 = system: T2, ERK2
# T2 construct: gene MAPK1
# ERK3 = system: T3, ERK3
# T3 construct: gene MAPK6
# ERK4 = system: T4, ERK4
# T4 construct: gene MAPK4
# ERK5 = system: T5, ERK5
# T5 construct: gene MAPK7
# ERK8 = system: T6, ERK8
# T6 construct: gene MAPK15
# ERN1 = system: ERN1
# FAK = system: T7, FAK
# T7 construct: gene PTK2
# FER = system: FER
# FES = system: FES
# FGFR1 = system: FGFR1
# FGFR2 = system: FGFR2
# FGFR3 = system: FGFR3
# FGFR4 = system: FGFR4
# FGR = system: FGR
# 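Also: KINOMEscan kinase panel screen.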
SMILES,%Inh (EPHB4) [%],%Inh (EPHB6) [%],%Inh (ERBB2) [%],%Inh (ERBB3) [%],%Inh (ERBB4) [%],%Inh (ERK1) [%],%Inh (ERK2) [%],%Inh (ERK3) [%],%Inh (ERK4) [%],%Inh (ERK5) [%],%Inh (ERK8) [%],%Inh (ERN1) [%],%Inh (FAK) [%],%Inh (FER) [%],%Inh (FES) [%],%Inh (FGFR1) [%],%Inh (FGFR2) [%],%Inh (FGFR3) [%],%Inh (FGFR4) [%],%Inh (FGR) [%]
Fc1ccc(-c2nc[nH]c2-c2ccncc2)cc1 [SB-217360],0,3,41,5,10,2,0,0,12,0,4,43,0,23,0,0,0,0,0,0
CS(=O)(=O)CCNCc1nc(-c2ccc3ncnc(Nc4ccc5c(cnn5Cc5ccccc5)c4)c3c2)cs1.Cl.Cl [GW569716],8,21,100,98,92.4,4,10,0,0,0,0,0,0,0,0,0,0,0,8,24
CNc1nc(-c2ccc3c(N)n[nH]c3c2)cc(N2C[C@@H](C(=O)NC3CCCCC3)OC[C@H]2C)n1 [GSK2375584],14,0,27,15,24,0,1,0,8,0,0,0,0,34,0,13,27,27,7,17
COc1ccc(-c2coc3ccc(-c4nnc(C)o4)cc23)cc1,24,0,0,0,0,0,0,0,1,1,0,0,0,0,22,0,4,4,0,36
COc1ccc(CSc2nnc(-c3ccc4ncsc4c3)o2)cc1C(F)(F)F,18,0,0,0,0,0,30,0,0,0,57,0,0,0,14,5,0,0,0,27
CC(=O)c1cccc(NC(=O)NC2CCN(c3ccnc(Nc4ccc(F)cc4)n3)C2)c1 (stereo not drawn) [GSK1379710],4,19,15,8,6,0,0,0,30,12,0,19,0,3,0,0,0,6,11,0
Cc1ccc(NC(=O)Nc2ccc(Cl)c(C(F)(F)F)c2)cc1-c1ccc(C(=O)Nc2ccncc2)cc1 [GSK1398470],12,18,0,0,6,15,12,10,10,0,0,25,0,22,15,0,12,23,11,19
Cc1cccc2c(-c3ccncn3)c(-c3ccc(F)cc3)nn12 [GW515532],2,21,0,0,0,0,0,0,1,0,100,1,0,8,0,15,0,0,0,1
Cc1ccc(NC(=O)Nc2ccccc2F)cc1-c1ccc(C(=O)Nc2ccncc2)cc1 [GSK1398477],21,20,8,0,0,8,9,11,20,0,0,13,0,16,11,19,14,23,21,26
Cc1ccc(-c2nc(Nc3ccncc3)c3ccccc3n2)s1 [GSK189015],22,2,0,0,31,17,100,0,0,0,52,22,27,6,19,15,30,28,5,22
Cc1ccc(NC(=O)c2ccc(Cl)cc2)cc1-c1ccc(C(=O)Nc2ccncc2)cc1 [GSK1398467],30,0,30,0,12,0,0,0,19,0,0,0,0,24,0,0,0,7,18,40
Cc1ccc(NC(=O)Nc2ccc(Cl)cc2)cc1-c1ccc(C(=O)Nc2ccncc2)cc1 [GSK1398472],23,2,25,0,0,0,0,15,3,0,0,0,0,15,0,0,39,13,14,18
COc1ccc(Nc2nccc(N3CCC(NC(=O)C(C)c4ccc(Cl)cc4)C3)n2)cc1 (stereo not drawn) [GSK1379735],7,18,11,9,0,0,0,0,0,0,44,0,0,28,12,8,36,17,3,10
CNc1nc(-c2ccc3c(N)n[nH]c3c2)cc(N2C[C@@H](C(=O)Nc3ccccc3)CC[C@H]2C)n1 [GSK2298859],14,9,12,0,19,0,0,6,0,0,0,2,0,33,0,23,0,16,0,22
Nc1ncnc2occ(-c3ccc4c(c3)CCN4C(=O)Cc3cc(F)ccc3F)c12 [GSK2645446],6,87,30,11,0,0,0,21,0,0,0,0,0,8,0,0,0,17,1,16
CCn1c(-c2c(N)noc2C)nc2cnccc21 [SB-737856],54,0,31,0,0,0,9,100,16,0,41,15,0,3,42,0,28,37,11,61
Cn1cncc1C(=O)NC1CCN(c2ccnc(Nc3ccc(F)cc3)n2)C1 (stereo not drawn) [GSK1379717],14,15,0,0,5,0,0,0,0,0,0,0,0,0,0,0,0,7,1,22
CNc1cc(-c2ccc3c(N)n[nH]c3c2)nc(N)n1 [GSK2224810],19,0,32,0,0,0,0,3,7,0,0,0,0,19,9,0,0,28,7,24
COc1ccc(CSc2nnc(-c3ccc4c(c3)CCO4)o2)cc1,13,0,18,0,0,0,0,0,0,6,0,0,0,0,12,0,0,0,0,14
COc1ccc(Nc2nccc(-c3ccc(NC(=O)c4cc5cc(F)ccc5[nH]4)cc3)n2)cc1 [GSK1229496],16,6,38,13,6,0,0,0,0,0,0,0,0,16,15,0,19,9,0,10
Fc1ccc(-c2nn3cccc(F)c3c2-c2ccncc2)cc1 [GW475620],10,0,39,0,30,21,10,0,4,0,15,0,1,17,0,23,25,6,0,15
